Data taken from the supplement of paper PMC7393113.
Counter-ions that a name gives are not always drawn. ± gives the standard deviation of the averaged measurements.

Test system: iBMDM (immortalised mouse bone-marrow-derived macrophages), LPS-stimulated
Experiment: mitochondrial superoxide (MitoSOX fluorescence) fold increase over unstimulated control; higher = more LPS-induced mitochondrial ROS (less inhibition)
Conditions: inhibitor concentration: 500 nM, LPS: 100 ng/ml
How it was run: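 After 20 h in phenol-red-free 1% FCS/DMEM in black 96-well plates, immortalised mouse bone-marrow-derived macrophages were exposed to kinase inhibitors (500 nM) for 30 min, 1 μM MitoSox for 10 min and then LPS (100 ng/ml). A ClarioStar plate reader recorded fluorescence at 510/580 nm every 60 min for 4 h. The reported mitochondrial superoxide is the mean fold induction versus untreated macrophages over triplicate wells.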

SMILES	mitochondrial superoxide (time after LPS: 1 h)	mitochondrial superoxide (time after LPS: 2 h)	mitochondrial superoxide (time after LPS: 4 h)
CN(C)CCOc1ccc(-c2nc(-c3ccncc3)c(-c3ccc4c(c3)CC/C4=N\O)[nH]2)cc1	1.07 ± 0.036	1.15 ± 0.075	1.31 ± 0.083
O=S(=O)(c1cccc2cnccc12)N1CCCNCC1 [Fasudil (HA-1077) HCl]	1.03 ± 0.023	1.12 ± 0.041	1.31 ± 0.029
CC(C)(C)c1cnc(CSc2cnc(NC(=O)C3CCNCC3)s2)o1	1.32 ± 0.035	1.43 ± 0.017	1.5 ± 0.14
FC(F)c1nc2ccccc2n1-c1nc(N2CCOCC2)nc(N2CCOCC2)n1	1.53 ± 0.029	1.71 ± 0.068	1.8 ± 0.038
CC[C@H](Nc1ncnc2[nH]cnc12)c1nc2cccc(F)c2c(=O)n1-c1ccccc1 [CAL-101 (Idelalisib, GS-1101)]	1.34 ± 0.019	1.4 ± 0.06	1.48 ± 0.11
Nc1ccc(C(=O)Nc2cccc(-c3nc(N4CCOCC4)c4oc5ncccc5c4n3)c2)cn1	1.15 ± 0.037	1.23 ± 0.053	1.24 ± 0.028
O=C(Nc1ccc(OC(F)(F)F)cc1)c1sccc1NCc1ccnc2ccccc12	1.21 ± 0.044	1.2 ± 0.067	1.25 ± 0.031
O=C1NC(=O)/C(=C/c2ccc3nccc(-c4ccncc4)c3c2)S1	1.12 ± 0.055	1.23 ± 0.11	1.33 ± 0.1
NC(=O)c1cccc(-c2cc(Nc3ccc(OC(F)(F)F)cc3)ncn2)c1	1.14 ± 0.054	1.11 ± 0.054	1.21 ± 0.082
CC(=O)Nc1cccc(-n2c(=O)n(C3CC3)c(=O)c3c(Nc4ccc(I)cc4F)n(C)c(=O)c(C)c32)c1	1.34 ± 0.11	1.44 ± 0.066	1.62 ± 0.083
C[C@@H]1CN(CC(=O)Nc2ccc3c(c2)Cc2cccc(-c4cc(=O)cc(N5CCOCC5)o4)c2S3)C[C@H](C)O1	1.2 ± 0.07	1.31 ± 0.059	1.44 ± 0.015
Cc1cc(O)c2c(c1)C(=O)c1cccc(O)c1C2=O [Chrysophanic Acid]	1.29 ± 0.11	1.36 ± 0.097	1.48 ± 0.022
C[C@]1(O)C[C@@H](c2nc(-c3ccc4ccc(-c5ccccc5)nc4c3)c3c(N)nccn32)C1 [OSI-906 (Linsitinib)]	1.45 ± 0.18	1.51 ± 0.21	1.56 ± 0.19
CO[C@H]1C[C@@H]2CC[C@@H](C)[C@@](O)(O2)C(=O)C(=O)N2CCCC[C@H]2C(=O)O[C@H]([C@H](C)C[C@@H]2CC[C@@H](OC(=O)C(C)(CO)CO)[C@H](OC)C2)CC(=O)[C@H](C)/C=C(\C)[C@@H](O)[C@@H](OC)C(=O)[C@H](C)C[C@H](C)/C=C/C=C/C=C/1C	1.55 ± 0.051	1.65 ± 0.098	1.75 ± 0.089
Oc1ccc2ccccc2c1SSc1c(O)ccc2ccccc12	1.17 ± 0.049	1.22 ± 0.04	1.32 ± 0.015
C[S+]([O-])c1ccc(-c2nc(-c3ccc(F)cc3)c(-c3ccncc3)[nH]2)cc1 (stereo unspecified)	1.39 ± 0.14	1.5 ± 0.16	1.6 ± 0.18
C[C@@]1(C(=O)Nc2ccc(F)nc2)CCCN1c1nc(Nc2cc(C3CC3)n[nH]2)c2cccn2n1	1.38 ± 0.051	1.43 ± 0.06	1.45 ± 0.066
CCC(=O)Nc1cccc(Oc2nc(Nc3ccc(N4CCN(C)CC4)cc3OC)ncc2Cl)c1	1.39 ± 0.084	1.51 ± 0.091	1.79 ± 0.061
CNC(=O)c1cc(Oc2ccc(NC(=O)Nc3ccc(Cl)c(C(F)(F)F)c3)c(F)c2)ccn1 [Regorafenib (BAY 73-4506)]	1.5 ± 0.04	1.68 ± 0.057	1.71 ± 0.062
COc1cc(N2CCC(N(C)C)CC2)ccc1Nc1ncc(Cl)c(Nc2ccccc2P(C)(C)=O)n1	1.15 ± 0.031	1.27 ± 0.11	1.33 ± 0.076
Cn1cc(-c2ccc3nnc(C(F)(F)c4ccc5ncccc5c4)n3n2)cn1	1.4 ± 0.062	1.44 ± 0.015	1.5 ± 0.019

SMILES	mitochondrial superoxide (time after LPS: 1 h)	mitochondrial superoxide (time after LPS: 2 h)	mitochondrial superoxide (time after LPS: 4 h)
NC1(c2ccc(-c3nc4ccn5c(=O)[nH]nc5c4cc3-c3ccccc3)cc2)CCC1	1.26 ± 0.036	1.34 ± 0.065	1.47 ± 0.14
CN1CCN(c2ccc3nc(-c4c(N)c5c(F)cccc5[nH]c4=O)[nH]c3c2)CC1 [Dovitinib (TKI-258) Dilactic Acid]	1.28 ± 0.073	1.32 ± 0.03	1.51 ± 0.041
O=C(Nc1c[nH]nc1-c1nc2ccc(CN3CCOCC3)cc2[nH]1)NC1CC1	1.34 ± 0.02	1.42 ± 0.033	1.51 ± 0.036
CN1CC[C@H](c2c(O)cc(O)c3c(=O)cc(-c4ccccc4Cl)oc23)[C@H](O)C1 [Flavopiridol HCl]	1.31 ± 0.077	1.48 ± 0.088	1.71 ± 0.06
Cc1ccc(C(=O)Nc2ccc(CN3CCN(C)CC3)c(C(F)(F)F)c2)cc1C#Cc1cnc2[nH]ncc2c1	1.42 ± 0.049	1.53 ± 0.032	1.75 ± 0.062
CNC(=O)CN1CCC(Oc2cc3c(Nc4cccc(Cl)c4F)ncnc3cc2OC)CC1 [AZD8931 (Sapitinib)]	1.12 ± 0.041	1.24 ± 0.048	1.37 ± 0.046
CCn1c(N)c(C(=O)NC)c(=O)c2ccc(C#CC(C)(O)COC)nc21 (stereo unspecified)	1.11 ± 0.027	1.22 ± 0.042	1.33 ± 0.051
COc1cc(N2CCC(N3CCN(C)CC3)CC2)ccc1Nc1ncc(Cl)c(Nc2ccccc2S(=O)(=O)C(C)C)n1	1.24 ± 0.068	1.3 ± 0.019	1.47 ± 0.04
CCCS(=O)(=O)Nc1ccc(F)c(C(=O)c2c[nH]c3ncc(-c4ccc(Cl)cc4)cc23)c1F [Vemurafenib (PLX4032, RG7204)]	1.159 ± 0.0019	1.16 ± 0.015	1.17 ± 0.029
CCCNC(=O)Nc1ccc(Oc2ncnc3cc(OC)c(OC)cc23)cc1Cl	1.15 ± 0.055	1.21 ± 0.066	1.22 ± 0.024
N#C/C(=C(/N)Sc1ccc(N)cc1)c1ccccc1C(F)(F)F	1.35 ± 0.024	1.42 ± 0.092	1.506 ± 0.0063
CCc1cc2c(cc1N1CCC(N3CCOCC3)CC1)C(C)(C)c1[nH]c3cc(C#N)ccc3c1C2=O	1.26 ± 0.097	1.4 ± 0.066	1.64 ± 0.12
O=C(Cc1ccc(-c2ccc(OCCN3CCOCC3)cc2)cn1)NCc1ccccc1	1.31 ± 0.1	1.4 ± 0.1	1.61 ± 0.11
Cc1cc(C(=O)NOCCO)c(Nc2ccc(I)cc2F)n(C)c1=O	1.05 ± 0.042	1.25 ± 0.092	1.39 ± 0.073
Nc1nc(N)c2nc(-c3cccc(O)c3)cnc2n1	1.03 ± 0.016	1.04 ± 0.043	1.09 ± 0.046
NC(=O)Nc1sc(-c2ccc(F)cc2)cc1C(N)=O	1.15 ± 0.055	1.2 ± 0.045	1.33 ± 0.06
CCCS(=O)(=O)Nc1ccc(F)c(C(=O)c2c[nH]c3ncc(Cl)cc23)c1F	1.24 ± 0.15	1.26 ± 0.15	1.34 ± 0.21
Cc1[nH]c(/C=C2\C(=O)Nc3ccc(S(=O)(=O)Cc4c(Cl)cccc4Cl)cc32)c(C)c1C(=O)N1CCC[C@@H]1CN1CCCC1	1.56 ± 0.039	1.61 ± 0.027	1.77 ± 0.028
COc1cc(Nc2ncc(F)c(Nc3ccc4c(n3)NC(=O)C(C)(C)O4)n2)cc(OC)c1OC [R406 (free base)]	1.23 ± 0.07	1.32 ± 0.041	1.29 ± 0.065
Cn1cnc2c(F)c(Nc3ccc(Br)cc3Cl)c(C(=O)NOCCO)cc21 [Selumetinib (AZD6244)]	1.45 ± 0.037	1.51 ± 0.031	1.61 ± 0.081
COc1ccc2c(c1)c(C1=C(c3c[nH]c4ccccc34)C(=O)NC1=O)cn2CCCN(C)C	1.23 ± 0.056	1.27 ± 0.043	1.36 ± 0.042

SMILES	mitochondrial superoxide (time after LPS: 1 h)	mitochondrial superoxide (time after LPS: 2 h)	mitochondrial superoxide (time after LPS: 4 h)
Cc1nc(NC(=O)N2CCC[C@H]2C(N)=O)sc1-c1ccnc(C(C)(C)C(F)(F)F)c1	1.3 ± 0.032	1.46 ± 0.052	1.7 ± 0.057
Oc1cc(O)cc(/C=C/c2ccc(O)c(O)c2)c1 [Piceatannol]	1.13 ± 0.0055	1.15 ± 0.013	1.23 ± 0.041
C[C@@H](N)[C@H]1CC[C@H](C(=O)Nc2ccncc2)CC1	1.56 ± 0.061	1.67 ± 0.11	1.71 ± 0.065
Nc1nccc(Oc2ccc(NC(=O)c3c[nH]cc(-c4ccc(F)cc4)c3=O)cc2F)c1Cl	1.21 ± 0.032	1.22 ± 0.043	1.37 ± 0.11
COc1cc(Nc2c(C#N)cnc3cc(OCCCN4CCN(C)CC4)c(OC)cc23)c(Cl)cc1Cl [Bosutinib (SKI-606)]	1.58 ± 0.017	1.66 ± 0.056	1.81 ± 0.04
C=CC(=O)Nc1cccc(Oc2nc(Nc3ccc(N4CCN(C)CC4)cc3)ncc2Cl)c1	1.54 ± 0.047	1.71 ± 0.056	1.8 ± 0.14
CCn1c(-c2nonc2N)nc2c(C#CC(C)(C)O)ncc(OC[C@H]3CCCNC3)c21	1.3 ± 0.025	1.4 ± 0.027	1.49 ± 0.019
O=P(O)(O)C(O)(Cn1ccnc1)P(=O)(O)O [Zoledronic Acid]	1.27 ± 0.02	1.29 ± 0.085	1.4 ± 0.16
CC(C)N(CCC(=O)c1ccc2ccccc2c1)Cc1ccccc1	1.31 ± 0.017	1.44 ± 0.11	1.69 ± 0.02
C[C@@H](Oc1cc(-c2cnn(C3CCNCC3)c2)cnc1N)c1c(Cl)ccc(F)c1Cl	1.39 ± 0.038	1.5 ± 0.052	1.64 ± 0.079
COc1ccc(-c2cc3c(C)nc(N)nc3n([C@H]3CC[C@H](OCCO)CC3)c2=O)cn1	1.37 ± 0.058	1.53 ± 0.056	1.74 ± 0.049
Nc1nc(NCCNc2ncc(-n3ccnc3)c(-c3ccc(Cl)cc3Cl)n2)ccc1[N+](=O)[O-]	1.17 ± 0.042	1.23 ± 0.024	1.31 ± 0.056
Nc1cccc(-c2cc3c(Oc4cccc(O)c4)ncnc3[nH]2)c1	1.06 ± 0.059	1.17 ± 0.022	1.25 ± 0.03
CNC(=O)c1cc(COc2nnc(Nc3ccc(Cl)cc3)c3ccoc23)ccn1 [Telatinib]	1.23 ± 0.036	1.33 ± 0.051	1.38 ± 0.11
CO[C@H]1C[C@@H]2CC[C@@H](C)[C@@](O)(O2)C(=O)C(=O)N2CCCC[C@H]2C(=O)O[C@H]([C@H](C)C[C@@H]2CC[C@@H](OP(C)(C)=O)[C@H](OC)C2)CC(=O)[C@H](C)/C=C(\C)[C@@H](O)[C@@H](OC)C(=O)[C@H](C)C[C@H](C)/C=C/C=C/C=C/1C [Ridaforolimus (Deforolimus, MK-8669)]	1.55 ± 0.087	1.592 ± 0.0072	1.78 ± 0.04
O=S(=O)(NCCNCC=Cc1ccc(Br)cc1)c1cccc2cnccc12	1.01 ± 0.063	1.15 ± 0.074	1.28 ± 0.07
CN1CCN(c2nc(C3=C(c4c[nH]c5ccccc45)C(=O)NC3=O)c3ccccc3n2)CC1 [Sotrastaurin]	1.41 ± 0.015	1.55 ± 0.039	1.749 ± 0.012
CN1CCN(C2CCN(C(=O)Nc3cc(Oc4ccc(NC(=O)C5(C(=O)Nc6ccc(F)cc6)CC5)c(F)c4)ccn3)CC2)CC1 [Golvatinib (E7050)]	1.04 ± 0.073	1.08 ± 0.075	1.09 ± 0.071
CCOc1cc2ncc(C#N)c(Nc3ccc(F)c(Cl)c3)c2cc1NC(=O)/C=C/CN(C)C [Pelitinib (EKB-569)]	1.2 ± 0.018	1.21 ± 0.049	1.32 ± 0.032
CCc1cncnc1N1CCN(Cc2nc3ccc(C(F)(F)F)cc3[nH]2)CC1	1.12 ± 0.073	1.23 ± 0.037	1.34 ± 0.1
